Results taken from ChEMBL document CHEMBL4513216, “Probing the Open Global Health Chemical Diversity Library for Multistage-Active Starting Points for Next-Generation Antimalarials” (ACS Infect Dis, 2020).
Among all 68,000 compounds or so, about 2,700 (4%) showed an effect of 50% or more. Only a selection was taken, and strong results are over-represented in it overall.

Each compound was assayed on Plasmodium berghei (assay: Screen against P. berghei liver stage (PbLuc), transformed with Luciferase, at 2uM). Details: tested at 2 uM.
Format: functional, HepG2

Row | Structure (SMILES) | INHIBITION [%]
1 | CN1C(=O)Cc2cc(-c3csc(CCN4CCOC4=O)n3)ccc21 | -35.62
2 | CC1CCN(c2nc3cn(Cc4cccc(F)c4)c(=O)c-3c[nH]2)CC1 | 12.59
3 | CCn1nc(C)c(NC(=O)CCn2ncc3cc(C)ccc32)c1C | 24.79
4 | CC(C)=CCN1C[C@@H]2CC[C@H]1CN(Cc1coc(C)n1)C2 | -60.75
5 | CC(NCC1CCN(CCO)CC1)c1cccc(Cl)c1 (stereo not given) | 34.46
6 | Cc1cnn(C2CCCN(C(=O)c3ccn(C)c(=O)c3)C2)c1 (stereo not given) | 16.51
7 | CS(=O)(=O)N1CCC2(CCCN(CCCc3ccccc3)C2=O)C1 (stereo not given) | -57.67
8 | Cc1nn(C)cc1CN1CCC(c2ncc(Cl)cc2S(C)(=O)=O)CC1 | 20.51
9 | CCCSc1ccccc1NC(=O)N1CCC(N2CCSCC2)CC1 | 27.05
10 | CN(C)C1CCCN(C(=O)NCCC(=O)N2CCCCCC2)C1 (stereo not given) | -17.01
11 | CN(Cc1ccco1)Cc1cnc2n1CCN(S(C)(=O)=O)CC2 | 9.1
12 | O=C(NCC(F)F)c1cc(-c2ccccc2)nc2ncnn12 | 5.88
13 | N#Cc1cn(C2CC2)c(=O)n(CC(O)c2ccc(Cl)cc2)c1=O (stereo not given) | 28.33
14 | COCc1ccc(C(=O)N2CCOCC2c2ccc(C)o2)cc1 (stereo not given) | 62.13
15 | CCN1C[C@@H]2[C@@H](OC)CCN(C(=O)c3cc(C)nn3CC)[C@@H]2C1 | 66.46
16 | CCS(=O)(=O)N1CCc2ccc(NC(=O)Nc3cccc(C)c3)cc21 | 80.54
17 | Cn1nc(-c2cccs2)cc1[C@H]1CN2CC[C@H]1C[C@@H]2CN | 34.24
18 | CN(C)C(C(=O)N1CC(c2ccccn2)C1)c1cccc(F)c1 (stereo not given) | 12.35
19 | CCn1c(C)cc(C(=O)N2CCC(Nc3cccnn3)CC2)c1C | 56.58
20 | O=C(Nc1ccccc1)NC1CCN(C2CCOC2)CC1 (stereo not given) | -22.24
21 | CCCNC(=O)Cn1cc(-c2ccccc2)cn1 | -14.11
22 | CCC(C)N(Cc1ccsc1)C(=O)c1ccc(CO)cc1 (stereo not given) | 52.98
23 | COc1ccc(C2=CCN(C(=O)C3CCCN(C(C)=O)C3)CC2)cc1 (stereo not given) | 68.24
24 | COCCN1CCO[C@H]2CCN(C(=O)c3cccs3)CC[C@@H]21 | 34.19
25 | Cn1c(CS(=O)(=O)Cc2ccc(Cl)cc2)cc(=O)n(C)c1=O | 26.34
26 | Cc1n[nH]c(C2CN(CC(=O)NCCc3ccccc3)CCO2)n1 (stereo not given) | 19.43
27 | CCN1C[C@H]2CCN(C(=O)NC)CC[C@H]2S1(=O)=O | -11.73

Row | Structure (SMILES) | INHIBITION [%]
28 | O=C(CCn1cc(Cl)cn1)N1CCN(CC2CC2)[C@@H]2CS(=O)(=O)C[C@@H]21 | 59.48
29 | COc1ccccc1[C@@H]1CN(CC(=O)N2CCCCC2)C[C@H]1C(=O)O | -36.91
30 | CCc1cc(CNC(=O)N2Cc3ccccc3N(C)CC2C)on1 (stereo not given) | 61.01
31 | FC(F)(F)c1ccnc(N2CCCN(C3CCOCC3)CC2)c1 | -26.2
32 | O=C1CCCN1CCN1CCC(c2ccn[nH]2)CC1 | 33.26
33 | CN(Cc1cc(Br)cn1C)C(=O)c1cscn1 | 30.06
34 | CSCc1noc(CN2CC(Cc3ccccc3)CC2=O)n1 (stereo not given) | 6.75
35 | O=C(O)c1c(-c2cccnc2)ncc2c1CCN(CC1CCOC1)C2 (stereo not given) | 21.13
36 | CN1CCC(N(C)C(=O)CCc2ccc(F)c(F)c2)C1=O (stereo not given) | 20.14
37 | CC(C)NC(=O)c1ccc(NC(=O)NC(C)c2ccccn2)cc1 (stereo not given) | 2.26
38 | CCCc1noc(C2CCN(S(=O)(=O)c3cccs3)CC2)n1 | -64.06
39 | O=C(NCCn1cccc1)C1CCC(=O)N(C2CCCC2)C1 (stereo not given) | 10.75
40 | CCn1cc(NC(=O)NCC(c2cccc(F)c2)N(C)C)cn1 (stereo not given) | -41.59
41 | CCOCC(=O)N1CCC[C@]2(C[C@@H](OCc3ccncc3)CO2)C1 | 55.15
42 | CCN1CCN(Cc2coc(-c3cccc(F)c3)n2)CC1 | 23.92
43 | Cc1oc(NC(=O)C(C)N2CCN(C(=O)C3CC3)CC2)c(C#N)c1C (stereo not given) | 30.59
44 | CCCC(=O)N(C)c1cccc2ncccc12 | 28.14
45 | O=S(=O)(Cc1ccccc1Cl)NCCCN1CCCC1 | 49.88
46 | COc1cccc(OCC2CCCN(C(=O)CCc3cc(O)no3)C2)c1 (stereo not given) | -29.65
47 | O=C(NCCO)Nc1ccc(Cl)cc1-n1cccc1 | -12.7
48 | CC(C)c1cc(C(=O)N2C[C@@H]3CC[C@H]2CN(Cc2cscn2)C3)no1 | 22.89
49 | O=C(CCc1ccc(Cl)s1)NCc1nnc2n1CCCCC2 | 58.05
50 | Cn1cc(S(=O)(=O)Nc2ccc3[nH]c(C4CCC4)nc3c2)cn1 | 48.21
51 | CCOc1ccc(NC(=O)N2CCOC(C(N)=O)C2)cc1Cl (stereo not given) | 51.4
52 | Cc1cc(C)n(CC(C)NC2CCN(Cc3cccc(O)c3)CC2)n1 (stereo not given) | 32.71
53 | O=C(C1CCOCC1)N1C[C@@H]2[C@@H](C1)OCC(=O)N2Cc1ccncc1 | -25.8
54 | CCNC(=O)C1(CC2CC(c3ccccc3OC)=NO2)CCOCC1 (stereo not given) | -2.93

Row | Structure (SMILES) | INHIBITION [%]
55 | CN(C)C(=O)Cc1ccc(NC(=O)c2cn(C)nn2)cc1 | 29.87
56 | Cn1cc(CN2CC[C@@H]3O[C@H](C(=O)N4CCOCC4)C[C@@H]32)cn1 | 86.68
57 | CCC(O)CN1CCN(C(=O)c2cccc3c2OCC(=O)N3)CC1 (stereo not given) | -29.24
58 | CC(=O)N1N=C(c2ccccc2)OC1C(=O)NCCc1ccc(O)cc1 (stereo not given) | 26.64
59 | COc1ccc(C2CCCN2C(=O)NCCNc2ccccn2)cc1 (stereo not given) | -34.82
60 | CN(C)c1cc(C(=O)N2CCCN(Cc3cscn3)CC2)ccn1 | 51.21
61 | N#Cc1ccc(OC2CCN(C(=O)c3ccc(Br)o3)CC2)nc1 | -2.43
62 | O=C(CCc1ccco1)NS(=O)(=O)Cc1ccon1 | 50.59
63 | COc1ccc(C[C@H]2CN(C3CCOCC3)CC[C@H]2OCC2CC2)cc1 | 68.29
64 | N#Cc1nc(COc2ccc3c(c2)OCO3)oc1NC1CC1 | 51.42
65 | Cc1cc(NC(=O)c2ccc(F)cc2F)n(C)n1 | -20.8
66 | Cc1ccc2[nH]c(=O)cc(C(=O)N[C@@H]3C[C@@H](CO)N(C)C3)c2c1 | 10.75
67 | OCCN1CCN(CC(O)c2cc(Cl)ccc2Cl)CC1 (stereo not given) | -21.76
68 | CCOC(=O)N1CCN(c2nc(N)c3ccccc3n2)CC1 | -12.08
69 | O=C(NCc1ccco1)[C@@H]1CC[C@@H]2[C@@H](CCN2CC2CC2)O1 | 22.89
70 | CCCOc1ccc(CNC(=O)N2CCC(C(N)=O)C2)cc1 (stereo not given) | 76.69
71 | Cc1nnc(SCC(=O)NCc2ccc3c(c2)CCC(=O)N3)n1C | 26.03
72 | Cc1nnc(NC(=O)NC2CCCc3c2cnn3CCO)s1 (stereo not given) | 53.57
73 | O=C1NCCCCC1NC(=O)N1CCCc2ccccc21 (stereo not given) | 12.66
74 | COc1cccc(CN(C)Cc2cccc(C#N)c2)c1OC | 3.3
75 | CCC(NC(=O)c1ccc2[nH]ccc2c1)C(=O)N1CCOCC1 (stereo not given) | 5.98
76 | O=C(CCCn1cncn1)N1CCCC1c1nc(-c2ccccc2)no1 (stereo not given) | 48.21
77 | C=C(C)COc1cccc(C(=O)N(CC)Cc2noc(C)n2)c1 | 76.82
78 | CC(=O)N1CCC2(CC1)[C@@H]1CN(Cc3cccnc3)C[C@@H]1C(=O)N2C | 35.89
79 | Cc1cccc(CN2CCc3[nH]nc(C(=O)N(C)C)c3C2)n1 | -25.31
80 | Cc1nnc(CN2CCCC2c2ccc(Cl)c(Cl)c2)o1 (stereo not given) | -107.58
81 | Cc1cnn(C2CCCN(C(=O)c3ccc(N4CCCC4)nn3)C2)c1 (stereo not given) | -104.9

Row | Structure (SMILES) | INHIBITION [%]
82 | Cc1cccc(COC[C@@]23CCC[C@@H]2CN(S(=O)(=O)N(C)C)C3)n1 | 31.96
83 | Cc1cc(C)n(C2CN(CC(O)c3ccc(S(C)(=O)=O)cc3)C2)n1 (stereo not given) | -3.06
84 | CC(=O)Nc1ccc(CNC2CC(=O)N(Cc3cccc(F)c3)C2)cc1 (stereo not given) | -34.5
85 | O=C(c1csnn1)N1CCc2[nH]nc(COc3cccc(Cl)c3)c2C1 | 47.89
86 | CC(CNC(=O)N1CCN(c2cnccn2)CC1)Cc1cccs1 (stereo not given) | 17.75
87 | O=C(NCC(F)(F)F)c1ccc(-c2ccco2)[nH]c1=O | -5.09
88 | CCn1cc(Cl)c(C(=O)NCCCO)n1 | 12.84
89 | COC1CCN(C(=O)C2CC(=O)N(c3ccccc3Br)C2)CC1 (stereo not given) | 22.86
90 | Cn1ccnc1CN1CCC2(CC1)COC2 | 24.23
91 | O=C(CC1C=CCC1)N1CCc2ncnc(NCc3ccon3)c2CC1 (stereo not given) | 42.26
92 | CN1CCCC(CCC(=O)NCCCn2ncc3ccccc32)C1 (stereo not given) | 46.95
93 | CCS(=O)(=O)Nc1ccc2[nH]c(C3CCC3)nc2c1 | 74.44
94 | CNS(=O)(=O)CCN1CC(c2ccccc2)(c2ccccc2)CCC1=O | 40.51
95 | CC(CNC(=O)N1CCN(c2ncccn2)CC1)Cc1cccs1 (stereo not given) | 5.82
96 | CC(C)C(=O)N1Cc2ccccc2CC2(CCCCN2C)C1 (stereo not given) | 6.2
97 | COc1ccc(OCc2cc(C(=O)N3C[C@@H](C)O[C@@H](C)C3)n[nH]2)c(Cl)c1 | 21.29
98 | COc1ncccc1CN1CC[C@@]2(O)CCN(C(=O)C3CCC3)C[C@H]2C1 | 27.85
99 | CCCn1cnnc1CNC(=O)C1COc2ccc(OC)cc2C1 (stereo not given) | 21.14
100 | CC(C)c1nn(C)c(Cl)c1CNC1CCOc2ccccc21 (stereo not given) | -14.17
101 | Cc1ccn(CCC(=O)NCc2ccc(C)o2)n1 | 19.49
102 | CC1(c2ncc(CN3CCN(c4ncccn4)CC3)cn2)CCCCO1 (stereo not given) | -30.88
103 | CC(=O)N1CCC(C(=O)c2cc(C)cnc2N)CC1 | 27.16
104 | CCc1ncc(C(=O)N2CCCN(C3CCCCC3)CC2)cn1 | -35.1
105 | CN(C)C(=O)CO[C@H]1CN(Cc2ccccc2)[C@@H]2CCCO[C@H]12 | 45.56
